Drawing on PubChem BioAssay AID588590 (National Center for Advancing Translational Sciences (NCATS), 2011), this text covers Potency for 99 molecules.

Hit rate of the full screen: of about 390,000 compounds, about 4,000 (1%) were called active. A call without a number means that no potency is given here. Another 7% or so got no clear call; they are omitted. Calls follow the shape of the dose curve; as a rule, active = well fitted inhibition curve with a large enough effect; inconclusive = small, poorly fitted or top-dose-only effect, or another doubt; inactive = no such curve, though single readings can be large or run the other way. For the sample, actives were picked, then their nearest neighbours and some compounds at random.
Potency is read from the fitted curve at half-maximal effect.

For this assay, the target named is DNA polymerase iota (Homo sapiens) (UniProt Q9UNA4). Kind of assay: qHTS for Inhibitors of Polymerase Iota. The settings on record: Pol iota fluorescent replication assay, 10 min; series mostly up to 115 µM. In outline: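 Pol iota at 10 nM preincubated 15 min with compounds at room temperature; reaction started with fluorescent substrate, 50 nM final. Fluorescence read kinetically at 0 and 10 min; buffer-only wells as negative control.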
Chain of DNA polymerase iota (Homo sapiens) (Q9UNA4 whole entry, looked up): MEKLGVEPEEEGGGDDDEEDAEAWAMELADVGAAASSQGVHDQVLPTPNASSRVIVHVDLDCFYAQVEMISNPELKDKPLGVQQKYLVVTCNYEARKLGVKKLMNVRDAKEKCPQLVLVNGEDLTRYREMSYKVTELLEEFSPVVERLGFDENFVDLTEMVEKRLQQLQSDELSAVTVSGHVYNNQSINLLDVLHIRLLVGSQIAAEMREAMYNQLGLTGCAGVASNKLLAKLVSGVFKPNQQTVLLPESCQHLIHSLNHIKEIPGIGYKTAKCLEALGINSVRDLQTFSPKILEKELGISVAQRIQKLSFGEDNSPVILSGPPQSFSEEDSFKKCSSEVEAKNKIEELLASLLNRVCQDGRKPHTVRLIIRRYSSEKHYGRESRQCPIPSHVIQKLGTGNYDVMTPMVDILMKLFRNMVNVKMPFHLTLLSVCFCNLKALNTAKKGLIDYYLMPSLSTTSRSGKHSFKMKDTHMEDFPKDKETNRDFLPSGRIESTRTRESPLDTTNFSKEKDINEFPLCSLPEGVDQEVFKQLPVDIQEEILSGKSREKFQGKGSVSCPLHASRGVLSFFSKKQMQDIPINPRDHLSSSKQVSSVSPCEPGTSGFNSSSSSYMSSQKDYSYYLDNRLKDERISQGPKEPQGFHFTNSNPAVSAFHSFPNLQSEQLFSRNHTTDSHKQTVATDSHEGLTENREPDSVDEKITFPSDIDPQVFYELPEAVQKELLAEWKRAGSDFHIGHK
A general note: Quantitative high-throughput screening tests each substance at several concentrations.
As to `COc1ccc(CCNC(=O)Cn2c(=O)cc(C(F)(F)F)c3c(C)nn(C)c32)c(OC)c1`, the Potency result was “inactive”.
On to `CN(c1ccccc1)S(=O)(=O)c1ccc(Cl)c(C(=O)OCC(=O)NCc2ccco2)c1`, for which the Potency was 44.7 µM (active).
Turning to `COC(=O)c1scc(-c2ccccc2)c1S(=O)(=O)Nc1ccccc1`, the Potency result is “inactive”.
For `COc1cc(/C=C2/SC(=S)N(Cc3ccccc3)C2=O)cc(OC)c1O` the value was 44.7 µM (active); for `Fc1ccc(CSc2nc(NCc3ccccc3)c3ccccc3n2)cc1`, “inactive”; for `OCCN1CCOCCOCCN(CCO)CCN(CCO)CC1`, “inactive”.
As for `CC1(C)CC(=O)C(N=Nc2ccc(S(=O)(=O)N3CCCCCC3)cc2)=C(O)C1`, the Potency entry was “inactive”.
Regarding `COc1cc2c(cc1OC)C(C(=O)Nc1cc(C)c(OC)c(C)c1)CC(=O)N2` (centres undefined), the Potency entry is “inactive”.
For `CCCOC(=O)c1c(NC(=O)c2cc3nc(-c4ccc(OC)cc4)cc(C(F)(F)F)n3n2)sc2c1CCCC2` the value was “inactive”; for `CC(C)(C)c1ccc(C(=O)C[n+]2cccc3cc(Cl)ccc32)cc1`, “inactive”; for `CCN(CCCNC(=O)c1cc(Nc2ccc(OC)cc2)nc2ccccc12)c1cccc(C)c1`, “inactive”.
As to `CCC(=O)N1CCc2cc(Br)cc(S(=O)(=O)CCC(=O)NCCc3ccc(OC)c(OC)c3)c21`, the Potency result is “inactive”.
With `O=C(Nc1ccc(Cl)cc1)c1cnn2c1NC(=C1CC1)C=C2C(F)F`, the Potency result was “inactive”.
For the molecule `Cc1ccc(Cn2c(CCCNC(=O)C3CCCCC3)nc3ccccc32)cc1`, the Potency result was “inactive”.
Under `Fc1ccc(Nc2nc(SCc3ccccc3Cl)nc3ccccc23)cc1` stands 79.4 µM (active); under `Cn1cccc1/C=C1\SC(=O)N(CC(=O)Nc2ccc(F)cc2)C1=O`, 79.4 µM (active).
Regarding `COc1ccc2c(c1)c(=Cc1ccc(N(C)C)cc1)c1cc(-c3ccccc3)[n+](C)n12`, the Potency is 39.8 µM (active).
For `Cc1ccc2nc(-c3ccc(C)c(NC(=O)Cc4ccccc4)c3)oc2c1` the value was “inactive”; for `COC(=O)c1cc2occc2n1Cc1nc(-c2ccc(C)cc2)oc1C`, “inactive”.
As to `COc1cccc2c1cc1c(=O)n(CC(=O)N3CCN(c4ccccc4)CC3)nc(C)n12`, the Potency entry is “inactive”.
For `Cc1nn2c3cc(N4CCOCC4)ccc3nc2c2ccccc12` the value was “inactive”; for `CCOc1ccc(CNC(=O)C2CCCN(S(=O)(=O)N(CC)c3ccc(OCC)cc3)C2)cc1` (centres undefined), “inactive”.
For `Cc1cccn2c(=O)c(/C=C(\C#N)S(=O)(=O)c3ccc(Cl)cc3)c(N3CCC(C(N)=O)CC3)nc12`, the Potency entry is “inactive”.
With `O=C(CSc1nc(Nc2ccc(F)c(F)c2)c2ccccc2n1)c1ccc(Cl)cc1`, the Potency entry was “inactive”.
For `CCCCc1nn2c(=O)cc(COC(=O)c3cccc(NC(=O)COc4ccccc4)c3)nc2s1` the value was “inactive”; for `Cc1ccc(S(=O)(=O)N(CC(=O)NCc2ccco2)c2ccccc2C)cc1`, “inactive”.
Under `C1=C(N2CCOCC2)/C(=C/c2nc3ccccc3[nH]2)CC1` stands 14.1 µM (active); under `Cc1ccc(C=O)cc1Cl`, “inactive”; under `CCOc1ccc(CNC(=O)C2CCN(c3nnc(-n4cccc4CNc4ccc(C)cc4)s3)CC2)cc1OC`, “inactive”.
Under `Cc1ccc(C(=O)OCC(=O)NCc2cc(C)c(O)c(C)c2)cc1S(=O)(=O)N1CCCCC1` stands 79.4 µM (active).
On to `COc1ccccc1-c1noc(CSc2nnc(-c3ccccc3)n2-c2ccc(C)c(C)c2)n1`, for which the Potency result was “inactive”.
Under `O=c1ccc2c(-c3ccccc3S(=O)(=O)O)c3ccc(O)c(O)c3oc-2c1O` stands 1.12 µM (active).
For `Cc1ccc(NC(=O)Cn2cnc3nc4c(cc3c2=O)CCCC4)cc1Cl` the value was “inactive”; for `CC1CCN(c2ccc([N+](=O)[O-])cc2C(N)=O)CC1`, “inactive”; for `COc1cc(O)c2c(=O)c3c(O)c(O)ccc3oc2c1OC`, “inactive”.
As to `CNc1ccc(-c2nc(-c3ccco3)no2)cc1[N+](=O)[O-]`, the Potency result was “inactive”.
For `CC1=NN(c2ccc(Cl)c(C(=O)O)c2)C(=O)/C1=C/c1ccc(-c2ccccc2[N+](=O)[O-])o1` the value was 1.41 µM (active); for `Cc1c(N=Nc2ccc(N(C)C)cc2)c(=O)n(-c2ccccc2)n1C`, “inactive”.
For the molecule `Cc1ccc(OCCSc2nc(C)c(Cc3ccccc3)c(=O)[nH]2)cc1`, the Potency result is “inactive”.
On to `COc1ccc(N2CCN(Cc3nc4c(c(=O)[nH]c(=O)n4C)n3Cc3ccc(Cl)cc3)CC2)cc1`, for which the Potency result was “inactive”.
Under `O=C(COC(=O)c1cc(S(=O)(=O)N2CCOCC2)ccc1Cl)NCCc1ccccc1` stands “inactive”.
With `Cc1ccccc1OCc1nc2c3cnn(-c4ccccc4F)c3ncn2n1`, the Potency entry was “inactive”.
For `O=C(c1cc2c(s1)CCC2)N1CCN(c2ccccc2)CC1` the value was 25.1 µM (active); for `Cc1ccc(OCC(=O)OCc2cc(=O)n3nc(C4CC4)sc3n2)cc1C`, “inactive”.
For `COc1ccc(-c2nc3sc(CCNS(=O)(=O)c4ccc(F)c(C)c4)c(C)n3n2)cc1` the value was “inactive”; for `COc1cc(NC(=O)c2nc3ccccc3nc2C)cc(OC)c1OC`, “inactive”.
For `Oc1ccc(-c2nc3ccc(Cl)cn3c2Nc2ccc3c(c2)OCO3)cc1`, the Potency entry is “inactive”.
For the molecule `Oc1cc(O)c2c(c1)OC(c1ccc(O)c(O)c1)C(O)C2` (centres undefined), the Potency is 79.4 µM (active).
On to `Cc1nc(N2CCOCC2)sc1C(=O)NN`, for which the Potency is 7.08 µM (active).
Regarding `O=C(COC(=O)c1ccccc1C(=O)N1CCN(c2ccccc2)CC1)NCc1ccccc1`, the Potency result is “inactive”.
Take `CCc1ccc(Nc2nn3c(=O)c4cc5c(cc4nc3s2)OCO5)cc1`: the Potency result is “inactive”.
Turning to `COc1ccc2c(c1)c(=O)c(S(=O)(=O)c1ccc(F)cc1)cn2CC(=O)Nc1ccc(C)cc1C`, the Potency result was “inactive”.
For `COc1ccc(Cn2c(O)c(/C=C3/C=CC=N3)c(=O)[nH]c2=O)cc1` the value was “inactive”; for `O=C(NC(=S)Nc1ccc(Cl)c(C(=O)O)c1)c1cncc(Br)c1`, “inactive”; for `CC(C)(C)c1ccc(C(=O)NCC(c2ccco2)S(=O)(=O)c2ccc(F)cc2)cc1` (centres undefined), “inactive”.
For `Cc1cc(NC(=O)CSc2ncc(C(=O)Nc3ccc(Cl)cc3)c(=O)n2C)no1` the value was “inactive”.
Turning to `Cc1ccc(S(=O)(=O)N(C)C)cc1NC(=O)C1Cc2ccccc2CN1C(=O)c1ccco1` (centres undefined), the Potency is 22.4 µM (active).
Under `N#Cc1ccsc1NC(=O)CN1CCCCC1` stands “inactive”; under `CCOC(=O)c1[nH]c(C)c(CCC(=O)N2CCN(c3ccccc3)CC2)c1C`, “inactive”; under `O=C(CC1N=C2c3ccccc3N=C(SCc3cccc(Cl)c3)N2C1=O)NCc1ccc2c(c1)OCO2` (centres undefined), “inactive”.
Under `CCOC(=O)N1CCc2c(sc3c2c(=O)n(-c2ccc(CC)cc2)c(=O)n3C)C1` stands “inactive”.
As for `Cc1ccccc1NC(=O)CN1C(=O)C(C)(C)c2ccccc21`, the Potency result was “inactive”.
In the case of `COC(=O)CN1C(=O)N/C(=C/c2ccc(OC)c(C)c2OC)C1=O`, the Potency result was “inactive”.
For `CCc1c(C)sc(NC(=O)C2c3ccccc3Oc3ccccc32)c1C(=O)OC(C)C` the value was “inactive”; for `CC(C)c1ccc2c(c1)c(SC(C)(C)C)c(CC(C)(C)C(=O)O)n2Cc1ccc(Cl)cc1`, 28.2 µM (active).
Under `Cc1ccccc1NC(=O)Cn1c(=O)n(CCc2ccccc2)c(=O)c2ccccc21` stands “inactive”; under `Cc1ccc(S(=O)(=O)N2CCN(S(=O)(=O)N3CCOCC3)CC2)cc1`, “inactive”.
Consider `CN(C)S(=O)(=O)c1cccc(-c2nn(-c3ccccc3)cc2/C=C2\SC(=S)N(CC(=O)O)C2=O)c1`, for which the Potency was 31.6 µM (active).
As to `CSC1=N/C(=C\C=C\c2cccs2)C(=O)S1`, the Potency is 15.8 µM (active).
Under `O=C(Nc1ccc(F)cc1F)c1ccc2c(=O)n3c(nc2c1)CCCCC3` stands “inactive”; under `C=CCn1c(SCC(=O)NCCCO)nc2sc3c(c2c1=O)CCC3`, “inactive”; under `CCNC(=O)Cn1nc(C)n2c(cc3c(OC)cccc32)c1=O`, “inactive”.
Under `COc1cc(Cl)c(C)cc1NC(=O)CCc1nc2cccnc2n1Cc1cccs1` stands “inactive”.
Under `O=c1/c(=C/c2ccc(CNS(=O)(=O)c3ccccc3)o2)sc2n1CCN=2` stands 35.5 µM (active); under `COc1cccc(CNC(=O)c2ccc3c(c2)sc2nc(-c4cccc(OC)c4)cn23)c1`, “inactive”; under `C/C(CC(=O)N1CCN(C=O)CC1)=N\NC(=O)c1ccc(Br)cc1`, “inactive”.
On to `Cc1ccc(/C=N/NC(=O)Cn2nc(C)c(Br)c2C)o1`, for which the Potency result was “inactive”.
Consider `COc1ccc(CCNC(=O)c2ccc3c(c2)nc(C)n3-c2ccc(Br)cc2)cc1OC`, for which the Potency result is “inactive”.
Turning to `O=C(c1[nH]ncc1-c1ccc(Cl)cc1)C1CO1` (centres undefined), the Potency is 56.2 µM (active).
For `Cc1ccc(S(=O)(=O)N2CCCc3cc(NS(=O)(=O)c4cc(C)ccc4C)ccc32)cc1`, the Potency result is “inactive”.
With `Cc1cc(C)c2oc(C(=O)Nc3ccc(S(=O)(=O)N4CCCCCC4)cc3)cc(=O)c2c1`, the Potency entry was “inactive”.
For the molecule `O=C(O)c1cccnc1NC1CCCC1`, the Potency is 89.1 µM (active).
`O=C(O)CCCCCCCCc1cn(CN2C(=O)c3ccccc3C2=O)nn1`: the Potency entry was “inactive”.
For `CCOC(=O)CNC(=O)c1cc2c(=O)n3cccc(C)c3nc2s1` the value was “inactive”.
Regarding `Cc1cccc(-c2nnc(SC(C)C(=O)Nc3ccccc3)n2C)c1` (centres undefined), the Potency entry is “inactive”.
For the molecule `O=C(Nc1ccccc1Cl)N1CCC(CN2CCCC2)CC1`, the Potency result was “inactive”.
As for `CCOc1cc(-c2nnc(SCC(=O)NC3CCCCC3)nc2-c2ccc(OC)c(OCC)c2)ccc1OC`, the Potency result was “inactive”.
For `O=C(Nc1ccccc1Cl)/C(Cl)=C(\Cl)S(=O)c1ccccc1` (centres undefined) the value was 12.6 µM (active); for `O=C(OCc1cc(=O)n2nc(C3CC3)sc2n1)c1ccccc1Cl`, “inactive”.
Under `COc1ccc(CCNC(=O)COC(=O)c2cnc(Cl)c(Cl)c2)cc1` stands “inactive”; under `COc1ccc(CCNC(=O)CCCn2c(=O)c3ccccc3n(Cc3ccc(F)cc3Cl)c2=O)cc1OC`, “inactive”.
`Cc1ccc(-c2nc(=N)sn2Cc2ccccc2)cc1`: the Potency result is “inactive”.
For the molecule `OC[C@H]1O[C@@H](n2cnc3c(N[C@H]4CC5CCC4C5)ncnc32)[C@H](O)[C@@H]1O` (some centres undefined), the Potency entry was “inactive”.
With `CCCc1nc2sc3c(c2c(=O)n1NC(=O)CCCl)CCCC3`, the Potency entry was “inactive”.
Turning to `CCCS(=O)(=O)Nc1cccc(-c2cn3ccsc3n2)c1`, the Potency result is “inactive”.
For `O=[N+]([O-])c1ccc(/C=C/c2ccc3cccnc3c2)cc1` the value was “inactive”; for `Cc1nnc(SCC2=C(C(=O)O)N3C(=O)C(NC(=O)Cn4nc(C)c(Cl)c4C)C3SC2)s1` (centres undefined), “inactive”; for `CCOC(=O)CC1C(=O)NCCN1c1nc2c(C)cccn2c(=O)c1/C=C1\SC(=S)N(C(C)CC)C1=O` (centres undefined), 39.8 µM (active).
Consider `CCN(CC)/[N+]([O-])=N/OCOC(=O)Cc1c(C)n(C(=O)c2ccc(Cl)cc2)c2ccc(OC)cc12`, for which the Potency result is “inactive”.
